Test results as given in the supplement of paper PMC6555819.

Legend:
Test in all cases: PBM binding z-score (relative to random genomic background probes); higher = stronger binding; sequences stand for … in GC…GCGATTGACAGCGTAGAATGAAGG
[1] = system: RARb homodimer (NR concentration 270 nM)
Outline: (§1)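 Regression normalization was applied to scanned fluorescence from custom Agilent 4×180K protein-binding microarrays. Before scanning, arrays were incubated 1 h with ligand-free nuclear receptor dimers, and binding was detected with antibodies against each partner (one per run). Binding z-scores use the random background probes as reference.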

[2] = system: RARg:RXRa (NR concentration 270 nM, RXRa partner concentration 90 nM)
Outline: as §1

[3] = system: RARg homodimer (NR concentration 270 nM)
Outline: as §1

[4] = system: RXRa DBDmut IVT, anti-RXR (DBD mutation: RXRa K156A/R161A, NR concentration 90 nM)
Outline: as §1

[5] = system: RXRa homodimer (NR concentration 180 nM)
Outline: as §1

[6] = system: THRa:RXRa (NR concentration 90 nM, RXRa partner concentration 90 nM)
Outline: as §1

[7] = system: THRa homodimer (NR concentration 90 nM)
Outline: as §1

[8] = system: VDR homodimer (NR concentration 270 nM)
Outline: as §1

Sequence | PBM binding z-score [1] | PBM binding z-score [2] | PBM binding z-score [3] | PBM binding z-score [4] | PBM binding z-score [5] | PBM binding z-score [6] | PBM binding z-score [7] | PBM binding z-score [8]
AGAATGAGGTTATACCTAGATCAGGGAAGAAAGT | 0.483 | 1.75 | 1.14 | 1.51 | 2.12 | 2.05 | 0.418 | 0.345
AGAATGAGGTAACCAAAGATCAGGGAAACGCTTG | -0.385 | 0.568 | 0.561 | -0.346 | 0.827 | 2.05 | 0.539 | -0.262
ATATGTAGGTTAGCTCGGGTCATTCAGACTAGGC | 2.89 | 2.48 | 2.04 | 0.986 | 3.02 | 4.98 | 2.7 | 2.6
ATACAAAGGTGATCGTGAGGTCGTTGATACTAAC | 2.28 | 3.87 | 1.85 | 0.883 | 2.73 | 3.66 | 2.12 | 2.97
CAAACTAGATCAAGGTCAAAGTCGGTTTGTGCCA | 3.72 | 3.89 | 3.29 | 2.46 | 4.18 | 3.88 | 2.96 | 3.73
TCGTGTAGATCAATAGAGGTTAAGAAAGTGCGCT | 1.47 | 0.551 | 0.428 | 0.621 | 1.23 | 2.09 | -0.291 | 0.428
AATACAGGGTCACTAGGCCATAGTAGGTACGAAT | 3.38 | 5.37 | 4.61 | 2.58 | 5.6 | 3.55 | 1.24 | 2.98
CGAACTAGGTCATTGATAGGACAGTGAATAGTAA | 2.83 | 4.58 | 4.22 | 2.29 | 2.34 | 2.61 | 0.97 | 1.35
CGAACTAGGTCGTTGACAGGACAGTGAATAGTAA | 0.711 | 1.6 | 1.2 | 1.18 | 0.488 | 1.33 | 0.0428 | 0.716
TAGAGTAGGTTAGTCGGGGCATTCAGCCAACATA | 0.711 | 0.539 | 0.52 | -0.0578 | 0.327 | 1.42 | 0.443 | 1.03
CCTACTGGGCCAAAGGTCATTGATTCCAATGCTC | 4.66 | 5.94 | 4.86 | 1.43 | 7.21 | 3.33 | 0.631 | 2.09
TCCTATAGGTAATACAGGTGAAAGTCGGCATCTA | 0.461 | 0.471 | 0.243 | 1.05 | 0.757 | 0.883 | 0.298 | -0.333
CGAACTAGGTCAAGGACAGTGCATCTCCGCACGC | 3.51 | 4.21 | 4.75 | 1.45 | 2.72 | 3.28 | 2.03 | 0.69
CCGACTGGGGCGGAAAGGTTACCATACCATCCGG | 2.17 | 1.49 | 0.882 | -1.21 | 1.76 | 1 | -0.282 | -0.201
GCAGACAGGTGAAACGCGGGTAACTCAGGGTGGC | 0.366 | 0.785 | 0.319 | -0.6 | 0.631 | 1.64 | -0.533 | -0.362
GCATATAGTTAATACAAGGTGAAAGTCCGATTGT | 0.847 | 0.222 | 0.365 | 0.966 | 0.312 | 2.89 | 1.18 | -0.0676
ATATGTCGGTTAGCTGGGGTCATTCAGACTAGGC | 3.58 | 3.65 | 2.68 | 1.59 | 5.28 | 4.56 | 3.31 | 4.56

Sequence | PBM binding z-score [1] | PBM binding z-score [2] | PBM binding z-score [3] | PBM binding z-score [4] | PBM binding z-score [5] | PBM binding z-score [6] | PBM binding z-score [7] | PBM binding z-score [8]
CAAACTAAGTCAAAGGTCAAAGTCGAGCCAACCA | 4.68 | 6.82 | 5.86 | 2.2 | 8.46 | 3.74 | 0.739 | 2.93
CGAACTAGGTCAAGGGCAGTGAATCTCCGCACGC | 3.25 | 3.74 | 4.64 | 1.59 | 2.35 | 2.98 | 0.986 | 0.718
TTACCAAGGCGAAAGGTCGTTGATGCACGCCTTG | 1.7 | 2.04 | 1.11 | 0.253 | 2.66 | 1.44 | -0.366 | 1.13
TCGAATAGGTTACCAATGGGGCATTCAGCTTTCT | 1.21 | 2.11 | 0.782 | 1.09 | 1.39 | 0.655 | -0.381 | -0.151
AGTACGAGGGCAATGAGTTGATAGCACGGGTGGC | 1.2 | 1.06 | 1.62 | 2.1 | 0.711 | 1.07 | -0.111 | 2.98
CATACAGGGTCAGCTAGGCCAGACTAGGGACGGC | 3.19 | 4.5 | 4.67 | 1.37 | 3.99 | 3.16 | 1.06 | 1.2
TAGCCGAGGTCATGGGCCAGTATACCACGCGAAC | 4.19 | 6.64 | 6.26 | 3.46 | 7.64 | 4.25 | 2.71 | 3.91
TTACCAAGGTGAAAGGTCGCTGATGCACGCCTTG | 2.77 | 4.17 | 2.3 | 0.982 | 5.52 | 3.19 | 0.725 | 0.555
CGATCTAGGTCAAGGACAGTGAATCTCCGCACGC | 2.75 | 3.6 | 4.45 | 1.55 | 2.2 | 3.07 | 2.46 | 0.43
AGAACGAGGGCACGCTGAGTTGTTAGCAGAGTAG | 1.16 | 1.85 | 2.11 | 1.95 | 1.55 | 1.73 | -0.0744 | 1.29
AATACAGGGTCATCGTAGGCCAGAGTGCGCACAG | 3.68 | 5.64 | 4.81 | 3.12 | 6.37 | 4.6 | 1.4 | 3.2
AGAACGAGGGCAATGAGTTGATACCACGGGTGGC | 0.985 | 1.02 | 1.7 | 2.06 | 0.987 | 0.993 | -0.484 | 3.27
TCTTGTAGATCAAGCAGGTTAAGAAGGCCTGAGT | 0.0999 | -0.137 | -0.293 | 0.295 | 0.317 | 0.354 | -0.512 | 0.00431
AATTCAGGGTCATCGTAGGCCAGAGTACGCACAG | 3.87 | 6.21 | 5.46 | 3.82 | 7.13 | 4.78 | 2.24 | 4.01
CCTTACGGGTCACTTCAGGTTATAGCATCGGAGT | 2.86 | 4.35 | 4.1 | 1.67 | 4.38 | 5.04 | 1.29 | 1.71
ATATGTAGGTTATCGTGTCATTCAGTTTGCGCAT | 1.17 | 0.973 | 0.988 | 1.09 | 1.06 | 0.907 | 0.568 | 1.53
CAAACTAGGTCACCGGAAGGTCAAAGTACGCATG | 5.73 | 8.48 | 7.65 | 2.43 | 6.46 | 4.8 | 3.25 | 3.52
